This is a sample that favours compounds with a hit; in the whole collection about 2.5% have one here.
Exocytosis inh: blocks lytic granule exocytosis | TALL-104 LAMP-1 surface exposure, flow cytometry; cells stimulated with thapsigargin and PMA | inhibition, % at 10 µM | 0.66% of 360,000 active;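 active = inhibition above about 55%, limit read from the data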
ABCB6 inh MLPCN: blocks the human ABCB6 transporter; Q9NP58; K562-ABCB6 porphyrin accumulation, flow cytometry, 1 h; active compounds read low; fluorescence ratio to DMSO, % at 10 µM; 0.19% of 360,000 active; AID 602162;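 active = fluorescence ratio to DMSO below 75%, the collection mean minus 3 SD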;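 also: signal is porphyrin accumulated inside mitochondria; 100% equals median channel fluorescence of DMSO control wells; lower ratio means ABCB6 inhibition with less porphyrin fluorescence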
Target sequence (Q9NP58 whole entry, looked up): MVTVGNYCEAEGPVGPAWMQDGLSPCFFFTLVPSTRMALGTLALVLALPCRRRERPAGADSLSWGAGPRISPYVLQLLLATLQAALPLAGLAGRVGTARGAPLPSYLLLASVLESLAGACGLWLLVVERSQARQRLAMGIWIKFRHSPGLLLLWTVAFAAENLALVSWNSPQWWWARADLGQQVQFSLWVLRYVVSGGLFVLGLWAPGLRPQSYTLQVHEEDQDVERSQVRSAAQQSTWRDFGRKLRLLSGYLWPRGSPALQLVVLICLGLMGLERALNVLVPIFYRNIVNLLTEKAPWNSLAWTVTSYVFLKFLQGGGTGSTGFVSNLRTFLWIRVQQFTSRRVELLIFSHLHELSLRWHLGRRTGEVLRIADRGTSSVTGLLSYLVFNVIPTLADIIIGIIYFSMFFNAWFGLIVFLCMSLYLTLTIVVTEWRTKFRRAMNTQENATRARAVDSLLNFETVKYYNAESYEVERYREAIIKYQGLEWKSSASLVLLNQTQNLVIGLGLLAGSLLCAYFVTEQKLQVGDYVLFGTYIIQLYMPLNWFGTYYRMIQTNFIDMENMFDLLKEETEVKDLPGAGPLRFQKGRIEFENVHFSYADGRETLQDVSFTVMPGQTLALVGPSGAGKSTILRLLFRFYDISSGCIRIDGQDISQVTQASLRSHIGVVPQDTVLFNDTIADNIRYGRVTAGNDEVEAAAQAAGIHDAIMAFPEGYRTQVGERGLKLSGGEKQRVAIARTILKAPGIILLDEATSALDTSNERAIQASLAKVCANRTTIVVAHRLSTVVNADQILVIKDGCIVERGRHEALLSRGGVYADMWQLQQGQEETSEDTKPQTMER
PG9 binder: small molecules binding HIV-1 gp120 antibody PG9; 0.43% of 360,000 active; TR-FRET gp120-PG9 antibody binding; inhibition, % at 6.7 µM; in the data active = inhibition above about 8.5%
rCAG RNA binder: r(CAG) repeat RNA binding | TO-PRO-1 dye displacement fluorescence | inhibition, % at 3 µM | 1.3% of 370,000 active;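 active = inhibition above the plate cutoff, the mean of all test compounds on that plate plus 3 SD, cut at about 35% in these data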;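 also: 0% = DMSO alone and 100% = 100 µM mitoxantrone as full dye displacement; higher means more dye released from RNA so lower well fluorescence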
PG9 binder conf: confirmation of small molecules binding HIV-1 gp120 antibody PG9 | AID 651571 | 90% of 1,500 active | TR-FRET PG9 antibody binding, biochemical | inhibition, % at 6.7 µM | shares compounds with PG9 binder; in the data active = inhibition above about 9%
PGV04 Ab binding: counter-screen for PG9 binders: binding control antibody PGV04; shares compounds with PG9 binder; TR-FRET PGV04 antibody-gp120 binding, biochemical; inhibition, % at 6.7 µM; 95% of 1,500 active; in the data active = inhibition above about 9.5%
PG9 bind DR: small molecules binding HIV-1 gp120 antibody PG9 | shares compounds with PG9 binder | TR-FRET PG9 antibody-gp120 binding inhibition | IC50, µM | 95 tested, under 10 active | AID 651848; in the data active = IC50 below about 10 µM
PGV04 DR counter: binds control antibody PGV04 in PG9 counter-screen; IC50, µM; TR-FRET binding to control antibody PGV04; 20% of 95 active; shares compounds with PG9 binder
PG126 binding DR: binds control antibody PG126 in PG9 counter-screen | AID 651939 | shares compounds with PG9 binder | IC50, µM | 20% of 95 active | TR-FRET binding to antibody PG126, counterscreen
Active calls of the source: *; i = inactive; nt = no result shown. Rule as the data show it, unless noted: active = IC50 below about 9 µM; inactive = the rest.

SMILES	Exocytosis inh	ABCB6 inh MLPCN	PG9 binder	rCAG RNA binder	PG9 binder conf	PGV04 Ab binding	others
CC(=O)Nc1ccc(S(=O)(=O)NC(C(=O)O)C(C)O)cc1 (configuration not stated)	-2	96	1	4	nt	nt
Cc1cccc(C(=O)OCC(=O)NC(C)CCc2ccccc2)c1O (configuration not stated)	1	98	-2	-4	nt	nt
O=C(Oc1c(Br)cc(Br)c2cccnc12)N1CCCCC1	-1	99	9.1*	-10	14*	18*
O=C(C[C@H]1C/C=C\C[C@H](NC(=O)OCC2c3ccccc3-c3ccccc32)C(=O)OC[C@@H]2CCCN2C1=O)NCCO	-1	100	0	6	nt	nt
CCN(CC)S(=O)(=O)c1nnc(NC(=O)c2ccco2)s1	-14	98	1	7	nt	nt
COCC1CCN(Cc2cn(Cc3ccccc3)nc2-c2cc3ccccc3o2)CC1	13	99	-2	-7	nt	nt
O=C(Nc1ccccc1C(=O)Nc1ccccc1)c1ccccc1F	11	78	21*	-4	21*	28*
Cc1ccc(NC(=O)COC(=O)c2nn(C)c(=O)c3ccccc23)cc1F	5	100	2	4	nt	nt
CN(Cc1c(O)ccc2c1oc(=O)c1ccccc12)C1CCCCC1	14	98	9.9*	13	12*	17*
S=c1[nH]c2ccccc2n2cccc12	2	98	23*	6	17*	15*	PG9 bind DR=i;PGV04 DR counter=i;PG126 binding DR=i
CC(=O)c1ccc(NC(=O)Cc2cccs2)cc1	-4	99	0	10	nt	nt
O=C(c1ccccc1)N1CCC(c2nc(-c3ccc(S(=O)(=O)N4CCOCC4)cc3)no2)CC1	-3	101	1	-1	nt	nt
Cc1nc(NC(=O)C2CC2)sc1C(=O)Nc1ccc(Br)cc1	-1	104	14*	5	14*	15*
O=C(Nc1ccc2c(c1)C(=O)NC2=O)c1cccc(Cl)c1	-1	98	17*	4	28*	47*
COc1ccc(NS(=O)(=O)c2cc(N=Nc3c(O)[nH]c(=O)[nH]c3=O)ccc2OC)cc1Br	-9	101	-5	23	nt	nt
Fc1cccc(-c2n[nH]c(=S)n2-c2ccccc2)c1	-3	100	15*	0	4	9.5*
COc1ccccc1C(=O)Nc1nnc(S(=O)(=O)N2CCCCC2)s1	2	98	36*	14	35*	42*
Cc1cccc(/C=N/n2c(-c3cc(-c4ccccc4)n[nH]3)n[nH]c2=S)c1	21	99	0	23	nt	nt
O=C(Nc1ccc(F)cc1Cl)c1ccc2c(=O)n3c(nc2c1)CCCCC3	1	98	29*	-6	30*	9.7*	PG9 bind DR=>67;PGV04 DR counter=i;PG126 binding DR=i
CC(=O)OC[C@]1(OC(C)=O)C[C@@]23CC[C@H]4[C@@](C)(CCC[C@@]4(C)C(=O)O)[C@@H]2CC[C@@H]1C3	-6	93	0	14	nt	nt
O=C(Cn1cnc2ccccc2c1=O)c1ccc(OC(F)F)cc1	-6	99	-1	5	nt	nt
CN(CC(=O)Nc1cccc(F)c1)C(=O)/C=C/c1cn(Cc2ccccc2)nc1-c1cccnc1	0	121	-3	-1	nt	nt
Cc1cc(SCC(=O)NCC2CCCO2)nc2ccccc12 (configuration not stated)	-2	149	12*	-4	17*	20*
CCCCOc1ccc(C(=O)Nc2ccc3c(c2)C(=O)NC3=O)cc1	2	100	21*	4	6	11*
Cc1ccc(N=Cc2ccc(O)cc2O)cc1F	26	106	17*	21	11*	15*
COc1ccc(NC(=O)C2CCCN(S(=O)(=O)c3ccc4[nH]c(=O)ccc4c3)C2)cc1 (configuration not stated)	-2	102	9.6*	3	18*	26*
Cc1nn(CC(=O)Nc2ccc(Cl)cc2Cl)c(=O)c2ccccc12	9	101	9.1*	-2	25*	40*
Cc1cccc(-c2nsc(SCC(=O)Nc3nccs3)n2)c1	1	90	10*	-2	9.2*	12*
CCOc1ccc(C(=O)Nc2ccc3c(c2)C(=O)NC3=O)cc1	0	99	-1	1	nt	nt
